Reference: PubChem BioAssay (Tox21)
Results filed as inconclusive are left out. Active and inactive are the calls of the source. Unless noted, the call rests on the fitted dose curve; in most records, active means well fitted curve in the direction sought with a large enough effect in the repeat runs; inconclusive means weak or mixed curves; inactive means no such curve, though single readings can be large; an effect the other way counts as inactive or inconclusive.

What was measured:
[1] = qHTS assay for small molecule agonists of the p53 signaling pathway (AID 651631; calls by dose curve; further: nearly all actives have a fitted effect of over 15% in size)
Procedure, shortened: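 HCT-116 cells carrying a beta-lactamase reporter under p53 response elements were dosed with compound for 16 h at 37 °C. LiveBLAzer B/G FRET substrate was then added for 2 h at room temperature, and fluorescence intensity was read to detect pathway agonism.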

[2] = qHTS assay for small molecules that induce genotoxicity in human embryonic kidney cells expressing luciferase-tagged ATAD5 (AID 651632); further: nearly all actives have a fitted effect of over 15% in size
Procedure, shortened: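 Test compounds were delivered by pin tool onto HEK293T reporter cells (2,000/well) expressing ATAD5 fused to luciferase. After 16 hr at 37C, 5% CO2, Amplite was added for 30 min at room temperature and luminescence was measured.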

[3] = qHTS assay for small molecule agonists of the p53 signaling pathway - cell viability (AID 651633; calls by dose curve;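 further: p53RE-bla HCT reporter cells with a stable beta-lactamase p53 reporter; series mostly up to about 83 µM; nearly all actives have a fitted effect of over 30% in size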)
Procedure, shortened: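 Viability counter-read: CellTiter-Glo luminescence (30 min, room temperature) in the same p53RE-bla plates. These plates had been exposed to compounds for 16 h at 37 C.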

[4] = qHTS assay for small molecule disruptors of the mitochondrial membrane potential - cell viability (AID 720634; calls by dose curve;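 further: human HepG2 liver cancer cells; series mostly up to about 83 µM; nearly all actives have a fitted effect of over 20% in size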)
Procedure, shortened: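 Same-well counter-screen: following the MMP dye addition, CellTiter-Glo was added to 1 hr compound-treated HepG2 cells and luminescence read after 30 min at room temperature.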

[5] = qHTS assay to test for compound auto fluorescence at 535 nm (green) in HepG2 cells (AID 720675)
[6] = qHTS assay to test for compound auto fluorescence at 590 nm (red) in HEK293 cells (AID 720679)
Procedure, shortened: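 HEK293 cells (2,000/well, 10% dialyzed FBS) attached 4-5 hr, then dosed with compound or DMSO and incubated overnight at 37C, 5% CO2. Red fluorescence read at 540/590 nm, Rose Bengal sodium as reference fluorophore.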

[7] = qHTS assay for small molecules that induce genotoxicity in human embryonic kidney cells expressing luciferase-tagged ATAD5 - cell viability (AID 651634; calls by dose curve; further: nearly all actives have a fitted effect of over 25% in size)
Procedure, shortened: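 Quantitative high-throughput format. HEK293T cells expressing ATAD5 fused to luciferase were plated at 2,000 cells/well and treated 15.5 hr with compound versus DMSO. Viability was determined by fluorescent live-cell protease substrate, 30 min at 37C.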

[8] = qHTS assay to test for compound auto fluorescence at 590 nm (red) in HepG2 cells (AID 720674)
Procedure, shortened: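 We screened compounds on adherent HepG2 cells, incubating them for an hour at 37 C in 5% CO2 before reading emission at 590 nm under 540 nm excitation; values reflect equivalence to Rose Bengal sodium fluorescence.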

[9] = qHTS assay to test for compound auto fluorescence at 460 nm (blue) in HEK293 cells (AID 720678)
Procedure, shortened: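 HEK293 cells (2,000/well, medium with 10% dialyzed FBS) attached 4-5 hr, then exposed to compound overnight at 37C, 5% CO2. Blue fluorescence read at 405/460 nm, with triamterene as reference fluorophore.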

[10] = qHTS assay for small molecule disruptors of the mitochondrial membrane potential (AID 720635)
Procedure, shortened: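 Mitochondrial membrane potential tracked with Mito-MPS dye, red aggregates (ex 540/em 590 nm) against green monomers (ex 490/em 535 nm). Compound treatment 1 hr at 37C, dye 30 min in HepG2.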
On the % scale 0 is the no-effect control and ±100 the full control effect.

CCOc1cc([N+](=O)[O-])c(OCC)cc1N1CCOCC1
inactive: outcome [1] | Potency [2] | outcome [3] | outcome [4] | outcome [5] | outcome [6]

CCCCCCCC/C=C\CCCCCCCC(=O)OCCCC
inactive: outcome [1] | outcome [3] | Potency [7] | outcome [4] | fluorescence, relative to Rose Bengal [8] 0.139% [at 18.6 µM] | fluorescence, % of fluorescein control [5] -0.0204% [at 18.6 µM] | fluorescence, % of triamterene [9] -0.0584% [at 18.6 µM] | fluorescence, % of fluorescent control [6] 0.3% [at 18.6 µM]

CC1=CCC(C(C)C)=CC1
inactive: outcome [1] | Potency [2] | Potency [7] | outcome [8] | outcome [5] | outcome [9] | outcome [6]

O=C1CCCC(=O)O1
inactive: outcome [1] | outcome [3] | Potency [7] | outcome [4] | Potency [10] | outcome [8] | outcome [5] | outcome [9] | outcome [6]

CC(C)NCC(O)COc1cccc2[nH]ccc12 (stereo not drawn)
inactive: outcome [1] | outcome [3] | outcome [4] | outcome [8] | outcome [5] | outcome [9] | outcome [6]

Cc1ccc(S(=O)(=O)O)c(C)c1
inactive: outcome [1] | outcome [3] | Potency [7] | outcome [4] | outcome [8] | outcome [5] | outcome [9] | outcome [6]

O=C(NCC(O)CO)c1c(I)c(C(=O)NCC(O)CO)c(I)c(N(CCO)C(=O)CO)c1I (stereo not drawn)
inactive: outcome [1] | outcome [3] | Potency [7] | outcome [4] | Potency [10] | fluorescence, relative to Rose Bengal [8] -0.211% [at 18.6 µM] | fluorescence, % of fluorescein control [5] -0.0278% [at 18.6 µM] | fluorescence, % of triamterene [9] 0.0229% [at 18.6 µM] | fluorescence, % of fluorescent control [6] -0.351% [at 18.6 µM]

N#Cc1ccc(C(=O)O)cc1
inactive: outcome [1] | Potency [7] | outcome [4] | Potency [10] | outcome [5] | outcome [6]

c1ccc2nccnc2c1
inactive: outcome [1] | Potency [2] | Potency [7] | outcome [4] | Potency [10] | outcome [5] | outcome [9] | outcome [6]

Cc1cccc(C)c1NC(=O)c1ccccc1C(=O)O
inactive: outcome [1] | Potency [7] | outcome [4] | Potency [10] | outcome [8] | outcome [5] | outcome [9] | outcome [6]

CC(=O)CCCCn1c(=O)c2c(ncn2C)n(C)c1=O
inactive: outcome [1] | outcome [3] | Potency [7] | outcome [4] | fluorescence, relative to Rose Bengal [8] 0.0631% [at 18.6 µM] | fluorescence, % of fluorescein control [5] -0.15% [at 18.6 µM] | fluorescence, % of triamterene [9] 0.0666% [at 18.6 µM] | fluorescence, % of fluorescent control [6] -0.0868% [at 18.6 µM]

Nc1nnc(-c2cccc(Cl)c2Cl)c(N)n1
inactive: outcome [1] | Potency [2] | Potency [7] | outcome [8] | outcome [5] | outcome [6]

Nc1ccc(S(=O)(=O)Nc2ccc(Cl)nn2)cc1
inactive: outcome [1] | Potency [2] | Potency [7] | outcome [4] | Potency [10] | outcome [5] | outcome [9] | outcome [6]

O=C(c1ccc(O)cc1)c1ccc(O)c(O)c1O
inactive: outcome [1] | Potency [2] | outcome [3] | outcome [4] | outcome [8] | outcome [5] | outcome [6]

NC(CO)C(=O)NNCc1ccc(O)c(O)c1O (stereo not drawn)
inactive: outcome [1] | outcome [3] | Potency [7] | outcome [4] | outcome [8] | outcome [5] | outcome [9] | outcome [6]

CCCC(=O)C(C)=O
inactive: outcome [1] | Potency [2] | Potency [7] | outcome [4] | outcome [8] | outcome [5] | outcome [9] | outcome [6]

CCC(C)NC(N)=O (stereo not drawn)
inactive: outcome [1] | Potency [2] | Potency [7] | outcome [4] | outcome [8] | outcome [5] | outcome [6]

CCN1CCc2nc(N)oc2CC1
inactive: outcome [1] | outcome [3] | Potency [7] | outcome [4] | Potency [10] | outcome [8] | outcome [5] | outcome [9] | outcome [6]

CC(=O)/C=C/C1C(C)=CCC(C)C1(C)C (stereo not drawn)
inactive: outcome [1] | outcome [3] | Potency [7] | outcome [4] | outcome [8] | outcome [5] | outcome [9] | outcome [6]

C=COCCOCCOCCOC=C
inactive: outcome [1] | outcome [3] | Potency [7] | outcome [4] | Potency [10] | outcome [5] | outcome [6]

OCCN(CCO)c1cccc(Cl)c1
inactive: outcome [1] | outcome [3] | Potency [7] | outcome [4] | Potency [10] | outcome [8] | outcome [5] | outcome [9] | outcome [6]

COCCOC(=O)C1=C(C)NC(C)=C(C(=O)OC(C)C)C1c1cccc([N+](=O)[O-])c1 (stereo not drawn)
inactive: outcome [1] | Potency [2] | Potency [7] | outcome [4] | outcome [5] | outcome [9] | outcome [6]

O=C(OCc1ccccc1)C(=O)OCc1ccccc1
inactive: outcome [1] | outcome [3] | Potency [7] | outcome [4] | Potency [10] | outcome [5] | outcome [6]

CCOCCOCCOCC
inactive: outcome [1] | Potency [2] | Potency [7] | outcome [4] | outcome [8] | outcome [5] | outcome [9] | outcome [6]

O=C(/N=N/C(=O)OCc1ccccc1)OCc1ccccc1
inactive: outcome [1] | Potency [2] | Potency [7] | outcome [8] | outcome [5] | outcome [9] | outcome [6]

COc1ccc(-c2cc(=O)c3c(O)cc(O[C@@H]4O[C@H](CO[C@@H]5O[C@@H](C)[C@H](O)[C@@H](O)[C@H]5O)[C@@H](O)[C@H](O)[C@H]4O)cc3o2)cc1O
inactive: outcome [1] | outcome [3] | Potency [7] | outcome [8] | outcome [5] | outcome [9] | outcome [6]

CN=C(NC#N)Nc1ccc(C2=NNC(=O)CC2C)cc1 (stereo not drawn)
inactive: outcome [1] | outcome [3] | Potency [7] | outcome [4] | outcome [8] | outcome [5] | outcome [6]

CC(C)CCCC(C)(C)O
inactive: outcome [1] | outcome [3] | Potency [7] | outcome [4] | outcome [5] | outcome [9] | outcome [6]

c1ccc2c(c1)ccc1c3ccccc3ccc21
inactive: outcome [1] | Potency [7] | outcome [4] | outcome [8] | outcome [5] | outcome [9] | outcome [6]
